Records with an inconclusive call do not appear. Activity calls are given as the source filed them. Unless noted, calls come from the whole dose curve.
Legend:
[1] = Nuclear factor erythroid 2-related factor 2/antioxidant responsive element (Nrf2/ARE) small molecule agonists: qHTS cell viability counter screen in human keratinocytes (AID 1919968; active = well fitted curve in the direction sought with a large enough effect in the repeat runs; an effect the other way counts as inactive or inconclusive; note: nearly all actives have a fitted effect of over 55% in size)
In short: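 Cytotoxicity was multiplexed with the Nrf2/ARE luciferase assay in the same wells. Stably transfected HaCaT keratinocytes were treated with test compounds for 23 h at 37 C. Cell viability was then measured by CellTiter-Fluor fluorescence.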

[2] = Nuclear factor erythroid 2-related factor 2/antioxidant responsive element (Nrf2/ARE) small molecule agonists: luciferase reporter gene qHTS assay in human keratinocytes (AID 1919969); note: nearly all actives have a fitted effect of over 35% in size
[3] = target: Gonadotropin-releasing hormone receptor (Homo sapiens) (UniProt P30968); test: Human gonadotropin-releasing hormone receptor (GnRHR) small molecule agonists, calcium flux assay in GnRHR-HEK293 cells (AID 1920063); note: nearly all actives have a fitted effect of over 35% in size
In short: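 Agonist activity was measured as intracellular calcium flux in HEK293 cells engineered to stably express human GnRHR. After dye loading for 1 hour at 37 C, compounds in DMSO were added and fluorescence was followed for 3 minutes.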

[4] = target: KiSS-1 receptor (Homo sapiens) (UniProt Q969F8); test: Human kisspeptin (KISS1R) small molecule agonists, calcium flux assay in KISS1R-HEK293 cells (AID 1920064; active = well fitted curve in the direction sought with a large enough effect in the repeat runs; an effect the other way counts as inactive or inconclusive)
In short: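 Agonist activity is monitored as intracellular calcium rise in engineered HEK293 cells carrying human KISS1R. Cells are dye-loaded for 1 h at 37 C before compound addition, and fluorescence is recorded for 3 min.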

[5] = G protein-coupled receptor (GPCR) small molecule agonists, calcium flux assay: HEK293 wild type cell line counter screen (AID 1920065)
In short: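 Seed cells, incubate 18 h (37 C, 5% CO2); add calcium dye, 1 h at 37 C; pin-transfer compounds, ATP control or DMSO; read fluorescence 480/540 nm each second for 3 min.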

[6] = p53 small molecule agonists, cell-based qHTS assay with human liver microsomes (AID 1963577);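 note: p53 response element beta-lactamase reporter cells with liver microsomes plus NADPH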
In short: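 With metabolic activation: human liver microsomes (0.5 mg/mL final) plus NADPH (0.5 mg/mL final) added alongside compounds to p53RE-bla cells; 16 h 37 C exposure; beta-lactamase read by LiveBLAzer fluorescence.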

[7] = p53 small molecule agonists, cell-based qHTS assay with rat liver microsomes (AID 1963578)
In short: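 Metabolic activation by rat liver microsomes and NADPH, each 0.5 mg/mL final, added right after compounds to p53RE-bla reporter cells (4,000/well, plated 5 h earlier). 16 h at 37 C, then LiveBLAzer substrate for 2 h at room temperature in the dark; fluorescence read-out.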

[8] = p53 small molecule agonists, cell-based qHTS assay with human liver microsomes: qHTS cell viability counter screen (AID 1963579); note: nearly all actives have a fitted effect of over 45% in size
In short: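 Metabolic activation used human liver microsomes and NADPH, both 0.5 mg/mL final, over 16 hours at 37 C on p53RE-bla cells (4,000/well). Cytotoxicity measured by CellTiter-Glo luminescence, 30 min at room temperature.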

[9] = p53 small molecule agonists, cell-based qHTS assay with rat liver microsomes: qHTS cell viability counter screen (AID 1963580); note: nearly all actives have a fitted effect of over 45% in size
In short: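 Cytotoxicity counter screen: intracellular ATP read by CellTiter-Glo luminescence in the p53 reporter wells. HCT-116 p53RE-bla cells were treated for 16 h at 37 C alongside rat liver microsomes and NADPH, each 0.5 mg/mL final.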

[10] = p53 small molecule agonists, cell-based qHTS assay: qHTS cell viability counter screen (AID 1963581); note: nearly all actives have a fitted effect of over 45% in size
In short: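 Viability was counter-screened in parallel with the p53 agonist reporter by measuring intracellular ATP luminescence in the same HCT-116 p53RE-bla wells after 16 h compound treatment at 37 C.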

[11] = p53 small molecule agonists, cell-based qHTS assay (AID 1963582; active = well fitted activation curve with a large enough effect in the signal ratio in the repeat runs, not every such curve was filed as active; the % refers to the signal ratio)
In short: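 Cells carrying a p53-responsive bla reporter are treated with test compounds for 16 h at 37 C; beta-lactamase activity is then detected with LiveBLAzer B/G FRET substrate after 2 h at room temperature.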

[12] = target: 5-hydroxytryptamine receptor 2A (Homo sapiens) (UniProt P28223); test: 5-hydroxytryptamine receptor 2A (HTR2A) small molecule antagonists, cell-based qHTS assay (AID 1963586); note: nearly all actives have a fitted effect of over 45% in size
In short: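 CHO cells stably expressing human HTR2A were plated for 18 h at 37 C, then loaded with calcium dye for 1 h. Compounds were preincubated 5 min at room temperature before DOI (4 nM solution) was added. Kinetic fluorescence was read for 3 min.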

[13] = target: 5-hydroxytryptamine receptor 2A (Homo sapiens) (UniProt P28223); test: 5-hydroxytryptamine receptor 2A (HTR2A) small molecule agonists, cell-based qHTS assay (AID 1963587); note: nearly all actives have a fitted effect of over 30% in size
In short: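 Kinetic calcium-flux fluorescence (2 min, 1 sec intervals) after compound addition in agonist mode. HTR2A-CHO cells were cultured 18 h, then dye-loaded 1 h at 37 C.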

[14] = target: Muscarinic acetylcholine receptor M1 (Homo sapiens) (UniProt P11229); test: Cholinergic receptor muscarinic 1 (CHRM1) small molecule antagonists, cell-based qHTS assay (AID 1963588); note: nearly all actives have a fitted effect of over 40% in size
In short: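 Compounds were tested at 15 concentrations in three independent runs. Dye-loaded CHRM1-CHO cells were exposed 5 min at room temperature before stimulation by acetylcholine added at 50nM. Intracellular calcium was read kinetically on FDSS for 3 min.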

[15] = target: Muscarinic acetylcholine receptor M1 (Homo sapiens) (UniProt P11229); test: Cholinergic receptor muscarinic 1 (CHRM1) small molecule agonists, cell-based qHTS assay (AID 1963589); note: nearly all actives have a fitted effect of over 35% in size
In short: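 Cells were plated and incubated 18 h at 37 C/5% CO2, loaded with calcium dye for 1 h at 37 C, then treated with compounds in DMSO. Fluorescence was recorded kinetically at 1 sec intervals.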

[16] = cAMP Responsive Elements (CRE) small molecule agonists, cell-based qHTS assay (AID 1963590)
In short: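 Cells carrying a CRE-driven beta-lactamase reporter (HEK 293T) are seeded, incubated overnight (18 h), and treated with test compounds for 3 h at 37 C; reporter activity is then detected with a FRET substrate after 2 h at room temperature.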

[17] = cAMP Responsive Elements (CRE) small molecule antagonists, cell-based qHTS assay (AID 1963591; active = well fitted inhibition curve with a large enough effect in the signal ratio in the repeat runs, not every such curve was filed as active; the % refers to the signal ratio)
In short: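 Cells (CRE-bla HEK 293T, DMEM with 10% dialyzed FBS and 25 mM HEPES) are seeded and incubated 18 h. Compounds are added with NKH477 agonist at 0.25 uM final for 3 h, then FRET substrate for 2 h.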

[18] = target: Beta-2 adrenergic receptor (Homo sapiens) (UniProt P07550); test: Adrenergic beta2 receptor (ADRB2) small molecule antagonists, cell-based qHTS assay (AID 1963592); note: series mostly up to about 92 µM; nearly all actives have a fitted effect of over 50% in size
In short: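 Assay format: CHO-ADRB2 cells, 18-20hr seeding at 37C/5% CO2, then compound plus 1nM isoproterenol agonist mix for 0.5hr RT. Homogeneous time-resolved fluorescence cAMP detection after 1hr, expressed as 665/615 nm ratio.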

[19] = target: D(2) dopamine receptor (Homo sapiens) (UniProt P14416); test: Dopamine D2 receptor (DRD2) small molecule agonists, cell-based qHTS assay (AID 1963594); note: nearly all actives have a fitted effect of over 35% in size
In short: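 cAMP accumulation in DRD2-HEK293 cells measured by HTRF after 1 h detection; compounds added 10 min before NKH477 (200nM […]) forskolin-analogue stimulation, 30 min at room temperature, with Ro20-1724 present at 0.1 mM final.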

[20] = target: D(2) dopamine receptor (Homo sapiens) (UniProt P14416); test: Dopamine D2 receptor (DRD2) small molecule antagonists, cell-based qHTS assay (AID 1963595; active = well fitted inhibition curve with a large enough effect in the signal ratio in the repeat runs, with a control signal flat; the % refers to the signal ratio)
In short: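 Human DRD2 antagonist qHTS measuring cAMP by HTRF. The cells are exposed to compound for 10 min, then to NKH477 (200 nM) and quinpirole (12 nM) for 30 min at RT, with Ro20-1724 (0.1 mM) present throughout.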

Measured: Potency

Chain of 5-hydroxytryptamine receptor 2A (Homo sapiens) (P28223 whole entry, looked up): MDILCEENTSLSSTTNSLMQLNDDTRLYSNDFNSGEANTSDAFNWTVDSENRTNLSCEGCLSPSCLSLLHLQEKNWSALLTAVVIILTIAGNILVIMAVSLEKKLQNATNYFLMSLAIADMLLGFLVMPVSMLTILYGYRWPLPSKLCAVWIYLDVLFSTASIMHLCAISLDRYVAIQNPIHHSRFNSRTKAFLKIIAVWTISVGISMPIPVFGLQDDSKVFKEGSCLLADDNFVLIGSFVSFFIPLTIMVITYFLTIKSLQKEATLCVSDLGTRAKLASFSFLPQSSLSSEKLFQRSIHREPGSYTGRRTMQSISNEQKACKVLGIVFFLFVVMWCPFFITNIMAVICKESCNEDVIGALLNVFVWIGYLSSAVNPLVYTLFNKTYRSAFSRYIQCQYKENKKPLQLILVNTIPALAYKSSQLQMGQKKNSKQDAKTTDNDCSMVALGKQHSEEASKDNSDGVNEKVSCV
Chain of D(2) dopamine receptor (Homo sapiens) (P14416 whole entry, looked up): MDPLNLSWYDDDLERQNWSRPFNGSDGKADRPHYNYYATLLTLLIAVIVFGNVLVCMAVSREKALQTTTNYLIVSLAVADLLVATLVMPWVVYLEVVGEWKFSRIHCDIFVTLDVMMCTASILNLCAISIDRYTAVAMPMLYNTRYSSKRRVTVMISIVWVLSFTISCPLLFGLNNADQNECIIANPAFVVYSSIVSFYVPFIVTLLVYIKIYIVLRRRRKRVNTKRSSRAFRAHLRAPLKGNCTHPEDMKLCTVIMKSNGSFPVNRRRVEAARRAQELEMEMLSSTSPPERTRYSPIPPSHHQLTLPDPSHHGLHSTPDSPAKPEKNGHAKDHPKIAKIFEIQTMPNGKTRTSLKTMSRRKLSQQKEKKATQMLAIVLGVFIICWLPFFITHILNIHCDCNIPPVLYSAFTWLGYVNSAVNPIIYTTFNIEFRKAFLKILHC
Chain of Muscarinic acetylcholine receptor M1 (Homo sapiens) (P11229 whole entry, looked up): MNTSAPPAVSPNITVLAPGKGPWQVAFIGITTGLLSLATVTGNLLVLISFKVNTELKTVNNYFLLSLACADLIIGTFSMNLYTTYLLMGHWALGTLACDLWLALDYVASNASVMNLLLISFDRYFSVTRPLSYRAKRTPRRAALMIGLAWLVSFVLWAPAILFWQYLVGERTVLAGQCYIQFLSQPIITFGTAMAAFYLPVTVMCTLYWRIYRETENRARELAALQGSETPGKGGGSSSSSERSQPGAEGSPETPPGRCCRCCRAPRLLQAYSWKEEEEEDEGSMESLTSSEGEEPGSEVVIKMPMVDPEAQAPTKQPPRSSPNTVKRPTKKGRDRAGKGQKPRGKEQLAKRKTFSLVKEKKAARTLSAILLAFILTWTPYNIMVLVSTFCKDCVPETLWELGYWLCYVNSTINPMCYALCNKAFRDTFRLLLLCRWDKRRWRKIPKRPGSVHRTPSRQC
Chain of KiSS-1 receptor (Homo sapiens) (Q969F8 whole entry, looked up): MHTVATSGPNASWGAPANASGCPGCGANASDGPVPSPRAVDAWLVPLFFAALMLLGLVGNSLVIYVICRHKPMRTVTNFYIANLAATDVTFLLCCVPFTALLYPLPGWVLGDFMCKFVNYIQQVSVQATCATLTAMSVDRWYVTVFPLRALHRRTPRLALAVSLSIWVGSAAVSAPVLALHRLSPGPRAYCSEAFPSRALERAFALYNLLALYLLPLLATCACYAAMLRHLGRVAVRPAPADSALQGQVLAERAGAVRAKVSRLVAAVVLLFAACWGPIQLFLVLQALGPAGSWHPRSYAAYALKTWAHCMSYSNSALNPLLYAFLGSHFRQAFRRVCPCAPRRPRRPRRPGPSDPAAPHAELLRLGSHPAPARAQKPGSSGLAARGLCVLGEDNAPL
Chain of Gonadotropin-releasing hormone receptor (Homo sapiens) (P30968 whole entry, looked up): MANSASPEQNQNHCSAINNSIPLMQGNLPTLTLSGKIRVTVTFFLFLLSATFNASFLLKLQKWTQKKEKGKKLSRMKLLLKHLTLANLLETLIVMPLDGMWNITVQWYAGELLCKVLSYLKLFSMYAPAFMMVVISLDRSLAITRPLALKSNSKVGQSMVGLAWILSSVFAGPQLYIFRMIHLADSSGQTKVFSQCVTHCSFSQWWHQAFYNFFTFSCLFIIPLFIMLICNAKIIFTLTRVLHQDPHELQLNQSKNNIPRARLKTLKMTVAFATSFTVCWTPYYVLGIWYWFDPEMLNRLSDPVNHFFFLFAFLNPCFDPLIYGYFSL
Chain of Beta-2 adrenergic receptor (Homo sapiens) (P07550 whole entry, looked up): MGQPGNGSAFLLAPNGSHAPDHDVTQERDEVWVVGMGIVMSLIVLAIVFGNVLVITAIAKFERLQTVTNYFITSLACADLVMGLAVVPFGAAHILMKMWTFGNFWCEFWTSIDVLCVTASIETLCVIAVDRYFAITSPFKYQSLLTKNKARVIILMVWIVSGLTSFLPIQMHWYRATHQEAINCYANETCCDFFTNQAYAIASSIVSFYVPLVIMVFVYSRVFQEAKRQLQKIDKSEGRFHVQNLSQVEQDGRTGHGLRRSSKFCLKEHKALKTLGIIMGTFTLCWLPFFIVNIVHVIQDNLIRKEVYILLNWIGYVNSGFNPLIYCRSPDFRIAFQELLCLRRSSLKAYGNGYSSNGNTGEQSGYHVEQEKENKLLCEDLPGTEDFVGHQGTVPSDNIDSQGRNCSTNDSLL

O=C(O)c1ccccn1
inactive: all assays above

O=C(Cl)OCCOCCOC(=O)Cl
not listed: [19]
inactive: all other assays above

N#Cc1ccc(O)cc1
inactive: all assays above

CCCCC(CC)COC(=O)c1ccc(C(=O)OCC(CC)CCCC)c(C(=O)OCC(CC)CCCC)c1 (stereo not given)
inactive: all assays above

N#CN=C(N)N
inactive: all assays above

CCOP(=O)(OCC)OP(=O)(OCC)OCC
not listed: [19]
inactive: all other assays above

COc1ccc2c3c1O[C@H]1[C@H](O)CC[C@H]4[C@@H](C2)N(C)CC[C@@]341
not listed: [19]
inactive: all other assays above

Nc1ccc([As](=O)(O)O)cc1
inactive: all assays above

CCCCOCCOP(=O)(OCCOCCCC)OCCOCCCC
inactive: all assays above

CCOP(=S)(OCC)SCSc1cc(Cl)ccc1Cl
inactive: all assays above

ClC1(Cl)C2(Cl)C3(Cl)C4(Cl)C(Cl)(Cl)C5(Cl)C3(Cl)C1(Cl)C5(Cl)C24Cl (stereo not given)
not listed: [20]
inactive: all other assays above

N#CC1(N=NC2(C#N)CCCCC2)CCCCC1
inactive: all assays above

Nc1ccc(Cl)cc1
not listed: [19]
inactive: all other assays above

CCOC(=O)Nc1cccc(OC(=O)Nc2ccccc2)c1
inactive: all assays above

O=[N+]([O-])c1cccc2ccccc12
inactive: all assays above

Reference: PubChem BioAssay (Tox21)
